# Measured values as given in PubChem BioAssay AID1438 (Sanford-Burnham Center for Chemical Genomics, 2008).
# In all, about 2,200 compounds went through this assay and about 45 (2%) were called active. The rule behind the calls is not given here. Not all results are given here. Entries with a potency or affinity are not part of this list.
# Biological target: Runt-related transcription factor 1 (Homo sapiens) + Core-binding factor subunit beta (Homo sapiens) (UniProt Q01196+Q13951)
# Assay: inhibitors of RUNX1 Runt–CBFb-SMMHC binding, biochemical, TR-FRET (AID 1438)
# Settings: TR-FRET Runt domain–CBFb-SMMHC binding, at 20 µM, active compounds read high
# Sequence of Runt-related transcription factor 1 (Homo sapiens) + Core-binding factor subunit beta (Homo sapiens) (Q01196 whole entry, looked up): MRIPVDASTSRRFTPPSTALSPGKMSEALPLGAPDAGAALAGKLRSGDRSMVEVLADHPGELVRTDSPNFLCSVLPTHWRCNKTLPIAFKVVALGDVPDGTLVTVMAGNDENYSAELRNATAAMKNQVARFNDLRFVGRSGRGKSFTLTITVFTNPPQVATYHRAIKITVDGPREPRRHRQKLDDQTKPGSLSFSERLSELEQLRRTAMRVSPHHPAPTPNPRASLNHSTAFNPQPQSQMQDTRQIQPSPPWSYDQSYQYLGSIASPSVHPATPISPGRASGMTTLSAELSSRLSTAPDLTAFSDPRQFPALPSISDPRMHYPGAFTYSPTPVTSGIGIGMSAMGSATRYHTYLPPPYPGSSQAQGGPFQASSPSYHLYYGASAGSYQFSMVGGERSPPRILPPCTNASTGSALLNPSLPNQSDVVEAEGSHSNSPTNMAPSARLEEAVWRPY
# Sequence of Runt-related transcription factor 1 (Homo sapiens) + Core-binding factor subunit beta (Homo sapiens) (Q13951 whole entry, looked up): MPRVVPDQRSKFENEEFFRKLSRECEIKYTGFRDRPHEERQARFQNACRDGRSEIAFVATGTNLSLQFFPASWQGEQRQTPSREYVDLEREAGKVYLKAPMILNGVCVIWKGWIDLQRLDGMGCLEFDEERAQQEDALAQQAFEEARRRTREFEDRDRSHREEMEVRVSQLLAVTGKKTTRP
row,Structure (SMILES),inhibition
1,COCCCNC(=O)c1cc2c(=O)n3cccc(C)c3nc2n(C(C)C)c1=N,1.4% (inactive)
2,Cc1ccc2nc3c(cc(S(=O)(=O)c4ccccc4)c(=N)n3Cc3ccco3)c(=O)n2c1,-7.9% (inactive)
3,CCOC(=O)c1cc2c(=O)n3ccccc3nc2n(CC2CCCO2)c1=NC(=O)/C=C/c1ccccc1 (stereo unspecified),3.6% (inactive)
4,COc1c(O)ccc2c1CN1CCc3cc4c(cc3C1C2)OCO4 (stereo unspecified),-9.6% (inactive)
5,N=c1c(C(=O)NCc2ccc(F)cc2)cc2c(=O)n3ccccc3nc2n1Cc1cccnc1,48.7% (inactive)
6,CCC(C)n1c(=N)c(C#N)cc2c(=O)n3cccc(C)c3nc21 (stereo unspecified),-18.9% (inactive)
7,CC(=O)N=c1c(C#N)cc2c(=O)n3ccccc3nc2n1CCCOC(C)C,7.1% (inactive)
8,CCOC(=O)c1cc2c(=O)n3ccccc3nc2n(Cc2ccccc2)c1=N,41.8% (inactive)
9,CC1=CC(c2ccc(Cl)cc2)n2nc(NC(=O)CCC(=O)O)nc2N1 (stereo unspecified),-7.4% (inactive)
10,CCOc1ccc2nc(NCCNC(=S)NCCCN(C)C)c(C#N)cc2c1,-5.8% (inactive)
11,CCCS(=O)(=O)c1c(S(=O)(=O)CCC)c2c(C)cccn2c1C(=O)N/N=C/c1cc(O)cc(O)c1,1.8% (inactive)
12,Cc1cc(=O)oc2cc(OC(=O)c3cncc(Br)c3)ccc12,-4.4% (inactive)
13,Cc1cccn2c(=O)c(/C=C(\C#N)C(=O)NC3CCS(=O)(=O)C3)c(N3CC(C)OC(C)C3)nc12 (stereo unspecified),-39.6% (inactive)
14,CCOc1ccc(-n2c(N)c(C(=O)NCc3ccco3)c3nc4ccccc4nc32)cc1,43.5% (inactive)
15,Cc1ccccc1C(=O)N=c1c(C#N)cc2c(=O)n3cccc(C)c3nc2n1Cc1ccco1,47% (inactive)
16,COc1ccc(N2C3=C(C(=O)CC(C)(C)C3)C(c3ccccc3OC)C3=C2CC(C)(C)CC3=O)cc1,2.8% (inactive)
17,CCOc1ccc2nc(NCCNC(=O)CC)c(C#N)cc2c1,33.5% (inactive)
18,O=c1[nH]c2ccccc2nc1/C=C/c1ccccc1,-5.7% (inactive)
19,CCOC(=O)C1=C(O)/C(=C/c2cn(CC(=O)N3CCCC3)c3ccccc23)SC1=Nc1ccccc1,4% (inactive)
20,O=C1C=CC(=O)N1c1cccc(-c2ccccc2)c1,-6.3% (inactive)
21,COc1ccc(/C=C2/C(=O)ON=C2c2ccccc2)cc1OC,-3.7% (inactive)

row,Structure (SMILES),inhibition
1,COC(=O)Cc1cc(=O)oc2cc(O)ccc12,32.6% (inactive)
2,N=c1c(C(=O)NCc2ccc(F)cc2)cc2c(=O)n3ccccc3nc2n1CCCN1CCOCC1,38.7% (inactive)
3,O=C(Cn1c2ccccc2c(=O)c2ccccc21)N/N=C/c1ccc(N2CCCC2)c([N+](=O)[O-])c1,10.6% (inactive)
4,Cn1c(=N)c(S(=O)(=O)c2ccc(F)cc2)cc2c(=O)n3ccccc3nc21,47.6% (inactive)
5,CCc1nnc(NC(=O)c2sc3nc4c(cc3c2N)CCCCCC4)s1,38.3% (inactive)
6,Cc1nc2[nH]c(=O)c3c(n2n1)NC1=C(C(=O)CC(C)(C)C1)C3c1ccc(F)cc1 (stereo unspecified),46.7% (inactive)
7,O=C1CCCC2=C1C(c1ccc(Br)cc1)c1c([nH]c(=S)[nH]c1=O)N2 (stereo unspecified),42.6% (inactive)
8,CCOC(=O)c1cc(C(=O)OCC)c2ccccn2c1=O,25.7% (inactive)
9,CCn1nc(NC(=O)C2CCCO2)c2cc3cccc(C)c3nc21 (stereo unspecified),2.1% (inactive)
10,COc1ccc(/C=C2\CCc3c2nc2ccccc2c3C(=O)O)cc1OC,-11.1% (inactive)
11,O=C(Cc1c2ccccc2nc2ccccc12)c1ccccc1,48.7% (inactive)
12,COc1ccc(C2C=C(c3ccccc3)Nc3ncnn32)cc1 (stereo unspecified),30.8% (inactive)
13,O=C(COC(=O)COc1ccccc1[N+](=O)[O-])NC1CCCC1,-6% (inactive)
14,O=C(Cn1c2ccccc2c(=O)c2ccccc21)Nc1cccc(F)c1,39% (inactive)
15,CN1CCN(Cc2c(O)ccc3cc(-c4ccccn4)c(=O)oc23)CC1,-17.3% (inactive)
16,C=C(C)CNC(=S)Nc1sc2c(c1C(=O)OCC)CC(C)(C)OC2,-9.8% (inactive)
17,CCN1/C(=C/C(=O)c2ccco2)Sc2ccccc21,15.1% (inactive)
18,COCCn1c(=N)c(C(=O)NCCc2ccc(OC)cc2)cc2c(=O)n3cccc(C)c3nc21,23.3% (inactive)
19,O=C(O)c1cc2ccc3ccccc3c2oc1=O,34.5% (inactive)
20,Cc1cccn2c(=O)c3cc(C(=O)NCC4CCCO4)c(=N)n(CCN4CCOCC4)c3nc12 (stereo unspecified),11.3% (inactive)
21,Cc1c2c(n3c(nc4ccccc43)c1C#N)N(CCN(C)C)CC2,-12.2% (inactive)

row,Structure (SMILES),inhibition
1,O=C(Cn1c2ccccc2c(=O)c2ccccc21)Nc1ccccc1F,-15.4% (inactive)
2,O=C(Nc1nc2c(s1)CN(Cc1ccccc1)CC2)C1CCCC1,-11.2% (inactive)
3,Cc1ccc(C(=O)c2sc3nc4c(cc3c2N)CCC4)cc1,13.7% (inactive)
4,O=C(c1ccccc1)c1cc2ccc(O)cc2oc1=O,-8.4% (inactive)
5,Cc1ccc(C)c(OCCn2cc(/C=C(\C#N)C(=O)NCc3ccco3)c3ccccc32)c1,17.3% (inactive)
6,O=C(Nc1nc2c(s1)CN(Cc1ccccc1)CC2)C1CCC1,43% (inactive)
7,COCCCNC(=O)c1c(N)n(-c2ccc(S(N)(=O)=O)cc2)c2nc3ccccc3nc12,43.4% (inactive)
8,CCCn1c(=N)c(S(=O)(=O)c2ccccc2)cc2c(=O)n3ccccc3nc21,-6.9% (inactive)
9,Cc1ccccc1Oc1nc2c(C)cccn2c(=O)c1/C=C(\C#N)C(=O)NC1CCS(=O)(=O)C1 (stereo unspecified),-12.5% (inactive)
10,Cc1ccc2[nH]cc(C(=O)CN3CCC4(CC3)OCCO4)c2c1,2.6% (inactive)
11,COc1ccccc1NC(=O)c1cc2ccccc2o/c1=N\O,30.6% (inactive)
12,CN(C)CCNc1c2c(c(C#N)c3nc4ccccc4n13)CCCC2,21.3% (inactive)
13,Cc1cccc(C)c1NC(=O)COC(=O)c1c2c(nc3ccccc13)/C(=C\c1ccc3c(c1)OCO3)CCC2,1.3% (inactive)
14,Cc1c(O)ccc2c3c(c(=O)oc12)CCC(C)C3 (stereo unspecified),19.7% (inactive)
15,CCCN1C2CCCC1CC(NC(=S)Nc1ccc(OC)cc1)C2 (stereo unspecified),-12% (inactive)
16,N#Cc1cc2cc3c(cc2nc1NCCNC(=S)NCCCN1CCOCC1)OCO3,-18.1% (inactive)
17,Nc1c(C(=O)NCc2ccco2)c2nc3ccccc3nc2n1CCc1ccccc1,42.7% (inactive)
18,Cc1cc(Nc2ccccc2)nc2cc(O)ccc12,15.5% (inactive)
19,N#Cc1c(N)n(CCc2ccc(F)cc2)c2nc3ccccc3nc12,32% (inactive)
20,CCOCCCn1c(=N)c(C(=O)NCc2ccc3c(c2)OCO3)cc2c(=O)n3cccc(C)c3nc21,1.9% (inactive)
21,COCCN(C(=O)CN1CCc2ccccc2C1)c1c(N)n(Cc2ccccc2)c(=O)[nH]c1=O,23.7% (inactive)

row,Structure (SMILES),inhibition
1,CC(C)Cn1c(N)c(C(=O)NCCN2CCOCC2)c2nc3ccccc3nc21,46.7% (inactive)
2,Cc1cc(O)ccc1N/C=C(\C#N)c1nc2ccccc2o1,8% (inactive)
3,O=C(CCC(=O)N/N=C/c1cc(Cl)cc(Cl)c1O)NCc1ccccc1,-4.9% (inactive)
4,CCOC(=O)c1cc2c(ccc3ccccc32)oc1=O,-0.5% (inactive)
5,CCN(CC)c1ccc2cc(C(=O)Nc3cccnc3N3CCOCC3)c(=O)oc2c1,-26.6% (inactive)
6,Cc1cc(N2C(=O)C=CC2=O)c([N+](=O)[O-])cc1C,52.7% (active)
7,O=C(c1ccccc1)c1ccccc1N1C(=O)C=CC1=O,28.3% (inactive)
8,CCOC(=O)c1cc2c(=O)n3ccccc3nc2n(CCCOC)c1=NC(=O)c1cccnc1,47.6% (inactive)
9,COc1cccc(C(=O)Nc2nc3c(s2)CN(C)CC3)c1,-21% (inactive)
10,COCCN1C=C(C(=O)OC)C(c2ccccc2C(F)(F)F)C(C(=O)OC)=C1,44% (inactive)
11,CC(=O)Nc1sc2c(c1C(N)=O)CCN(Cc1ccccc1)C2,-0.2% (inactive)
12,CC(=O)N=c1c(C#N)cc2c(=O)n3ccccc3nc2n1Cc1ccccc1,47.4% (inactive)
13,CNS(=O)(=O)c1ccc2nc(NC(=O)c3ccc(N4C(=O)CCC4=O)cc3)sc2c1,-3.6% (inactive)
14,CCOC(=O)c1sc(-c2ccc(Cl)cc2)nc1O,-7.6% (inactive)
15,N=c1c(C(=O)NCc2ccco2)cc2c(=O)n3ccccc3nc2n1Cc1ccccc1,65% (active)
16,Cc1cc(C)cc(Oc2nc3ccccn3c(=O)c2/C=C(\C#N)C(=O)NC2CCS(=O)(=O)C2)c1 (stereo unspecified),-134% (inactive)
17,COCCN1C=C(C(=O)OC)C(c2cc(Br)c(OC)c(OC)c2)C(C(=O)OC)=C1,47.6% (inactive)
18,Cc1cccn2c(=O)c(/C=C(\C#N)C(N)=O)c(Oc3ccccc3)nc12,-15.3% (inactive)
